{"source": "PubChem BioAssay AID588342", "about": "(National Center for Advancing Translational Sciences (NCATS), 2011)", "note": "Among all 360,000 compounds or so, about 25,000 (6.9%) were called active. About 9% were inconclusive and are not listed. The full list was thinned out, with actives kept by preference. Unmarked numbers belong to inactive results. Calls follow the shape of the dose curve; as a rule, active = well fitted inhibition curve with a large enough effect; inconclusive = small, poorly fitted or top-dose-only effect; inactive = flat fitted curve, though single readings scatter. Potency is read from the fitted curve at half-maximal effect."}
{"target": "Luciferin 4-monooxygenase (Photinus pyralis) (UniProt P08659)", "sequence (P08659 whole entry, looked up)": "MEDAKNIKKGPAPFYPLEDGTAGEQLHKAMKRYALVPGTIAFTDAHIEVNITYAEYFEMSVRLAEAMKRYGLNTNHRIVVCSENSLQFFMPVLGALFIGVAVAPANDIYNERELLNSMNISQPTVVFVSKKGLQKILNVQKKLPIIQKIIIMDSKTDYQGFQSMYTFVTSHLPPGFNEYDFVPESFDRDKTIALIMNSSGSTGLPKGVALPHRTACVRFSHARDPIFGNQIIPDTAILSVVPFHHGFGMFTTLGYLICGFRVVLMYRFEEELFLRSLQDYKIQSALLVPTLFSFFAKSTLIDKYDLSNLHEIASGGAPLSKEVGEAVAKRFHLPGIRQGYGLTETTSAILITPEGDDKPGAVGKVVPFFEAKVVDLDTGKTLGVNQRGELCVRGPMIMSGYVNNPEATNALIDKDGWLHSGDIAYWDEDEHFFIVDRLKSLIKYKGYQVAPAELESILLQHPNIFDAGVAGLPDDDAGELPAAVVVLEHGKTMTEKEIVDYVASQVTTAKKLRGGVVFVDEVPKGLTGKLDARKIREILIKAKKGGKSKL", "assay": "qHTS profiling assay for firefly luciferase inhibitor/activator using purifed enzyme and Km concentrations of substrates (counterscreen for miR-21 project); also: nearly all actives have a fitted effect of over 55% in size;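 as to activity change, negative = inhibition: plate controls were vehicle for no effect and reference inhibitor for full effect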", "details": "purified FLuc, luminescence inhibition; series mostly up to 57.5 µM; activity change, negative = inhibition: at the top concentration", "in_short": "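Purified P. pyralis luciferase, 10 nM final, with Km-level 10 uM D-luciferin and 10 uM ATP in 50 mM Tris acetate pH 7.5, 10 mM Mg acetate, 0.01% Tween-20, 0.05% BSA; 6-point qHTS titration about 60 µM downward; luminescence read.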", "units": {"activity change, negative = inhibition": "%"}}
{"smiles": "CC(C)(C)NC(=O)CSC(=Nc1ccccc1F)NC#N", "activity change, negative = inhibition": -9.66}
{"smiles": "CC(=O)c1ccc(S(=O)(=O)NCCC(=O)N2CCN(c3ccccn3)CC2)cc1", "activity change, negative = inhibition": 1.49}
{"smiles": "COc1ccccc1C(=O)NC(CCSC)C(=O)N1CCN(C/C=C/c2ccccc2)CC1", "note": "(stereo not drawn)", "activity change, negative = inhibition": 11.5}
{"smiles": "CC1CCCCC1NC(=O)NC(=O)COC(=O)C1=NN(c2ccccc2)C(=O)CC1", "note": "(stereo not drawn)", "activity change, negative = inhibition": 5.26}
{"smiles": "COc1ccccc1C1C(C(=O)N2CCCCC2)=C(C)Nc2nc3ccccc3n21", "note": "(stereo not drawn)", "activity change, negative = inhibition": 1.67}
{"smiles": "O=C(c1ccc2c(c1)OCO2)N1CCOCC1", "activity change, negative = inhibition": -1.93}
{"smiles": "Cc1ccc(Cl)cc1-n1ncc2c(N3CCC(C(N)=O)CC3)ncnc21", "activity change, negative = inhibition": -2.86}
{"smiles": "Cc1ccc(OCC(=O)OCc2cc(=O)n3nc(C4CC4)sc3n2)cc1", "activity change, negative = inhibition": -5.96}
{"smiles": "Cc1cc(=O)c2cc(C(=O)Nc3cccc(C)c3C)ccc2[nH]1", "activity change, negative = inhibition": -4.94}
{"smiles": "NC(=O)CSc1nnc(NC(=O)c2ccc(Br)o2)s1", "Potency": "16.9 µM (active)"}
{"smiles": "Cc1oc2ncnc(N3CCCCC3)c2c1C(=O)N1CCN(c2cccc(Cl)c2)CC1", "activity change, negative = inhibition": -3.14}
{"smiles": "CC1CC(C)CN(CCCNC(=O)c2csc3c2CCCCC3)C1", "note": "(stereo not drawn)", "activity change, negative = inhibition": 0.607}
{"smiles": "CCOC(=O)c1cnc(SCc2nc(N)nc(Nc3ccc(OC)cc3)n2)nc1N", "Potency": "19 µM (active)"}
{"smiles": "Oc1ccc(/C=N/N(Cc2ccccc2)c2ccccc2)cc1", "activity change, negative = inhibition": -17.6}
{"smiles": "Cc1cccc[n+]1CC(=O)c1ccccc1", "activity change, negative = inhibition": -0.244}
{"smiles": "CC(C)COc1ccc(C(=O)OCC(=O)NCCC2=CCCCC2)cc1", "activity change, negative = inhibition": 4.98}
{"smiles": "CCN1CCC(N(Cc2ccc(F)cc2)C(=O)Nc2cc(C)ccc2C)CC1", "activity change, negative = inhibition": -1.66}
{"smiles": "CC1=NNC(=O)C1CCC(=O)N/N=C\\c1ccc(Cl)c(Cl)c1", "note": "(stereo not drawn)", "activity change, negative = inhibition": -6.92}
{"smiles": "COc1ccc(C2(C)ON(c3ccccc3C(F)(F)F)C2=O)cc1", "note": "(stereo not drawn)", "activity change, negative = inhibition": 0.0812}
{"smiles": "C/C(=N\\Nc1ncc(Cl)cc1Cl)c1cccs1", "Potency": "9.53 µM (active)"}
{"smiles": "COc1ccc(C(=O)NCCSc2ccccc2C)cc1", "Potency": "3.79 µM (active)"}
{"smiles": "Cc1cc(-n2nc(C)cc2C)n2ncc(-c3ccccc3)c2n1", "activity change, negative = inhibition": -12.2}
{"smiles": "O=C(NCCCN1CCN(c2cccc(Cl)c2)CC1)c1nnc(Cc2ccc(F)cc2Cl)o1", "activity change, negative = inhibition": -10.2}
{"smiles": "S=C(c1ccccc1)N1CCCC1", "activity change, negative = inhibition": -0.387}
{"smiles": "CCOC(=O)c1ccc(NC(=O)c2ncn(-c3ccccc3)n2)cc1", "activity change, negative = inhibition": -1.44}
{"smiles": "COc1cc(CNC(=O)c2cc3n(n2)CCCN(Cc2cccc(F)c2)C3=O)cc(OC)c1OC", "activity change, negative = inhibition": 4.25}
{"smiles": "CCc1ccc(-n2nc(C)c3c(C)cc(=O)n(CC(=O)Nc4ccc(F)cc4C)c32)cc1", "activity change, negative = inhibition": 1.92}
{"smiles": "O=C(Nc1cc(-c2nc3ccccc3o2)ccc1Cl)c1cc([N+](=O)[O-])ccc1N1CCOCC1", "activity change, negative = inhibition": -12.3}
{"smiles": "COc1ccc(Cc2nc3ccc(C(=O)NCc4ccccc4C)cc3o2)cc1", "activity change, negative = inhibition": -0.926}
{"smiles": "CCc1ccc(NC(=O)c2cc3c(=O)n(Cc4cccnc4)ccc3nc2C)cc1", "activity change, negative = inhibition": -5.95}
{"smiles": "CCC1CCCCN1C(=S)Nc1ccc(S(=O)(=O)Nc2ncccn2)cc1", "note": "(stereo not drawn)", "activity change, negative = inhibition": 2.39}
{"smiles": "COc1cccc(OCc2cc(/C=N/NC(=O)c3nc(Cl)c(Cl)c(N)c3Cl)ccc2OC)c1", "activity change, negative = inhibition": -11.1}
{"smiles": "O=C(NC1CC(=O)N(c2ccccc2)C1)c1ccco1", "note": "(stereo not drawn)", "activity change, negative = inhibition": -0.409}
{"smiles": "Cc1ccc(C(=O)/C=C/Nc2ccc(S(=O)(=O)Nc3onc(C)c3C)cc2)cc1", "Potency": "15.1 µM (active)"}
{"smiles": "CC(C)C(=O)OCC(=O)Nc1ccc2c(c1)CCC2", "Potency": "19 µM (active)"}
{"smiles": "NC(=O)c1cc2ccccc2o/c1=N/NC(=O)c1cccc(F)c1", "activity change, negative = inhibition": -6.69}
{"smiles": "COc1cccc(Nc2nnc(SCC(=O)N3CC(=O)Nc4ccccc43)s2)c1", "Potency": "21.3 µM (active)"}
{"smiles": "O=C(Cn1cc(/C=N/NC(=O)c2cccc(C(F)(F)F)c2)c2ccccc21)Nc1ccc(F)cc1", "activity change, negative = inhibition": 0.0534}
{"smiles": "COc1ccc(CSc2nnnn2-c2ccc(C(=O)O)cc2)cc1", "activity change, negative = inhibition": 0.195}
{"smiles": "CCC(=O)c1cc(F)ccc1OCC(=O)Nc1ccc2c(c1)OCCO2", "activity change, negative = inhibition": -1.51}
{"smiles": "COc1ccc(NC(=O)Cn2c(=O)n(Cc3ccc(C(=O)NCc4ccccc4Cl)cc3)c(=O)c3ccccc32)cc1", "activity change, negative = inhibition": -5.56}
{"smiles": "CNS(=O)(=O)c1ccc(N2CCCC2=O)c([N+](=O)[O-])c1", "activity change, negative = inhibition": -1.57}
{"smiles": "Cn1c(=O)c(C(=O)Nc2ncccn2)c(O)c2ccccc21", "Potency": "21.3 µM (active)"}
{"smiles": "Cc1ccc(CNC(=O)CCc2c(C)nc3c(c(C)nn3-c3ccccc3)c2C)cc1", "activity change, negative = inhibition": -3.65}
{"smiles": "Cc1cccc(N(C(=O)Cc2cccs2)C(C(=O)NC2CCCC2)c2ccsc2)c1", "note": "(stereo not drawn)", "activity change, negative = inhibition": 0.969}
{"smiles": "CCOC(=O)N1CCc2c(sc(NCc3cccc(F)c3)c2C(=O)Nc2ccccc2OCC)C1", "activity change, negative = inhibition": -18.1}
{"smiles": "COc1cc(OC)cc(C(=O)Nc2ccc3nc(Nc4cccc(C(F)(F)F)c4)cc(C)c3c2)c1", "activity change, negative = inhibition": -0.831}
{"smiles": "CCOC(=O)c1ccc(NC(=O)c2nc(SCc3ccc(F)cc3)ncc2Cl)cc1", "activity change, negative = inhibition": -7.43}
{"smiles": "Cc1ccc(C2(C)NC(=O)N(CC(=O)Nc3ccccc3C(=O)N3CCCCC3)C2=O)cc1", "note": "(stereo not drawn)", "activity change, negative = inhibition": 0.472}
{"smiles": "Cc1ccc(CSc2nc3cccnc3n2Cc2ccc(C(=O)NC3CC3)cc2)cc1", "Potency": "0.379 µM (active)"}
{"smiles": "C=C(C)CNc1cc(S(=O)(=O)N2CCOCC2)ccc1Oc1ccccc1", "activity change, negative = inhibition": -9.91}
{"smiles": "CC(=O)N1CCCc2cc(S(=O)(=O)N3CCC(C(=O)NCc4ccc(F)cc4)CC3)ccc21", "activity change, negative = inhibition": -4.77}
{"smiles": "O=C(NC1CC(=O)N(c2ccc(F)cc2)C1)C1CCCCC1", "note": "(stereo not drawn)", "activity change, negative = inhibition": 1.54}
{"smiles": "Cc1ccc(NC(=O)c2oc3ccccc3c2C)c([N+](=O)[O-])c1", "activity change, negative = inhibition": -14}
{"smiles": "Brc1ccc(-c2nnc(-c3ccccc3)o2)o1", "Potency": "6.01 µM (active)"}
{"smiles": "CC1CCC2(CC1)N=C(c1ccccc1)C(=O)N2CC(=O)Nc1ccc(F)c(Cl)c1", "note": "(stereo not drawn)", "activity change, negative = inhibition": -0.323}
{"smiles": "O=C(Cn1cnc2c(cnn2-c2ccccc2)c1=O)NCc1ccccc1", "activity change, negative = inhibition": 0.29}
{"smiles": "Cc1noc(C)c1COc1cccc(C(=O)Nc2cccnc2)c1", "activity change, negative = inhibition": -4.82}
{"smiles": "Cc1ccc(C2Nc3cccc4cccc(c34)N2)cc1", "Potency": "10.7 µM (active)"}
{"smiles": "COc1ccc(NC(=O)Nc2ccc3nsnc3c2)cc1", "Potency": "6.75 µM (active)"}
{"smiles": "CCOC(=O)Cc1ccc(NC(=O)Nc2c[nH]c(=O)[nH]c2=O)cc1", "activity change, negative = inhibition": -6.71}
{"smiles": "COc1ccc(-c2c(C)nn3c(N4CCC(C(=O)NCCC(C)C)CC4)cc(C)nc23)cc1OC", "activity change, negative = inhibition": 0.887}
{"smiles": "CCCCn1c(=O)c2oc3ccccc3c2n(CC(=O)Nc2ccccc2OC)c1=O", "activity change, negative = inhibition": -0.61}
{"smiles": "COC(=O)c1ccc(/C=C2/C(=O)Oc3ccccc32)cc1", "Potency": "2.69 µM (active)"}
{"smiles": "O=C(Nc1cccc([N+](=O)[O-])c1)N1CCc2ccccc2C1", "Potency": "21.3 µM (active)"}
{"smiles": "Cc1ccc(-n2[nH]c(C)c(/C=N/NC(=O)c3cccc([N+](=O)[O-])c3)c2=O)cc1C", "Potency": "0.426 µM (active)"}
{"smiles": "COc1ccc2oc(=O)cc(-c3cc4ccccc4o3)c2c1", "Potency": "inactive"}
{"smiles": "COc1ccc(/C=C(\\C#N)C(=O)OCC(=O)N(C)C2CCS(=O)(=O)C2)cc1", "note": "(stereo not drawn)", "activity change, negative = inhibition": -1.11}
